# In all, about 360,000 compounds went through this assay and about 25,000 (6.9%) were called active. Roughly 9% stayed inconclusive and do not appear here. Calls come from the whole dose curve; as a rule, active = well fitted inhibition curve with a large enough effect; inconclusive = small, poorly fitted or top-dose-only effect; inactive = flat fitted curve, though single readings scatter. Shown is part of a subset that was picked to be rich in actives. Entries that show only a call come without a potency.
# Biological target: Luciferin 4-monooxygenase (Photinus pyralis) (UniProt P08659)
# Sequence (P08659 whole entry, looked up): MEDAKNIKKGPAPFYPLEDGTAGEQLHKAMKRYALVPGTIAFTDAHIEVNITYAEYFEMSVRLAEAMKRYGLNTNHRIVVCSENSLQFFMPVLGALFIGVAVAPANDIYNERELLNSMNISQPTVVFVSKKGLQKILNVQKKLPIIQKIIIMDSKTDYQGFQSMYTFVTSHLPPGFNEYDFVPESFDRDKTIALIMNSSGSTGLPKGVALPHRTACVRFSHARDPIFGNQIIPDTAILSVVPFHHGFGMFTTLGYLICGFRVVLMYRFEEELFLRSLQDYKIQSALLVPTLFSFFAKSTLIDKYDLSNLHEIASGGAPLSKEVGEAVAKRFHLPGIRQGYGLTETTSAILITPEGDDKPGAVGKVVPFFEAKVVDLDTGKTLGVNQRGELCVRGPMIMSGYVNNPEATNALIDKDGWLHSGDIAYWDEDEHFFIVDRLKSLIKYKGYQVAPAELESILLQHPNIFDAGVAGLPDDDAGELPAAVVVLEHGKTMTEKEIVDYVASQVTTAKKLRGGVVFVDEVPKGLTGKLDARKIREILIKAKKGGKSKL
# Assay: qHTS profiling assay for firefly luciferase inhibitor/activator using purifed enzyme and Km concentrations of substrates (counterscreen for miR-21 project); note: nearly all actives have a fitted effect of over 55% in size
# Settings: purified FLuc, luminescence inhibition; series mostly up to 57.5 µM
# Method in brief: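 Biochemical qHTS of compounds, final roughly 60 µM downward over six points, against 10 nM purified firefly luciferase using Km concentrations of substrates (10 uM D-luciferin, 10 uM ATP) in Tris acetate pH 7.5 buffer; luminescence output.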
# Potency is the fitted concentration of half-maximal effect.
row,SMILES,Potency
1,O=C(COc1ccccc1Cl)Nc1ccccc1C(=O)NC1CC1,inactive
2,CSCC[C@H](NC(=O)OC(C)(C)C)C(=O)N/N=C/c1cc2ccc(C)cc2nc1Cl,inactive
3,COc1ccc(/C(N)=N/OC(=O)Oc2ccccc2)cc1,inactive
4,NC(=O)N/N=C\c1cccs1,inactive
5,CCOC(=O)c1ccc(NC(=O)C2CC(=O)NC(=Nc3ccc(C)c(C)c3)S2)cc1 (centres undefined),inactive
6,CCOC(=O)N1CCc2c(sc(NCc3cccc(F)c3)c2C(=O)Nc2ccccc2OCC)C1,inactive
7,CCC(=O)N1CCc2cc(S(=O)(=O)NC(Cc3ccccc3)C(=O)NCc3ccccc3)ccc21 (centres undefined),inactive
8,COc1cc(OC)c(NC(=O)c2nc(-c3ccncc3)no2)cc1Cl,inactive
9,O=C(COC(=O)/C=C/c1ccc2c(c1)OCO2)NC1CCS(=O)(=O)C1 (centres undefined),inactive
10,Cc1ccc(C(=O)OCc2nc(N)nc(Nc3ccccc3C)n2)cc1,inactive
11,O=C(N/N=C\c1cccnc1)c1cc(-c2ccccc2)nc2c(Cl)cccc12,inactive
12,Cc1nn(CC(=O)Nc2ccc3c(c2)OCO3)c(C)c1[N+](=O)[O-],inactive
13,O=C(Nc1ccon1)c1cccc(Cl)c1,inactive
14,O=C(c1cccc([N+](=O)[O-])c1)N1CCN(Cc2ccccc2)CC1,inactive
15,CCC(CC)C(=O)N1CCc2cc(OC)c(OC)cc2C1COc1ccc(F)cc1 (centres undefined),inactive
16,Cc1ccc(NC(=O)C(Cc2ccccc2)NS(=O)(=O)c2ccc3c(c2)oc(=O)n3C)cc1C (centres undefined),inactive
17,C/C(=C\C(=O)c1cccnc1)Nc1ccc(C)c(C)c1,6.75 µM (active)
18,Cn1cc([N+](=O)[O-])c(C(=O)Nc2ccc3c(c2)OCCO3)n1,16.9 µM (active)
19,CC(OC(=O)c1cc2ccccc2o1)C(=O)Nc1ccc(N2CCOCC2)cc1 (centres undefined),inactive
20,O=S1(=O)CCC(NC(=S)SCc2ccccc2Br)C1 (centres undefined),inactive
21,COc1ccc(C(=O)Cc2cnn(-c3ccccc3)c2)c(O)c1,3.38 µM (active)
22,CC(C)CCNC(=O)c1ccc2c(Cl)c3c(nc2c1)CCC3,0.675 µM (active)
23,O=C(Cc1c(F)cccc1Cl)N1CCN(C(=O)c2ccco2)CC1,inactive

row,SMILES,Potency
1,CCC(C(=O)Nc1ccc2c(c1)OCCO2)c1ccccc1 (centres undefined),inactive
2,COc1ccc(NC(=S)N2N=CCC2c2ccccc2)cc1 (centres undefined),4.78 µM (active)
3,Cc1ncc(CC(=O)n2cc(C(=O)c3cc(Cl)ccc3O)cn2)s1,inactive
4,CC(=O)Nc1cccc(C(=O)OCN2C(=O)c3ccccc3C2=O)c1,inactive
5,Cc1cccc(NC(=O)CSc2nc3c(c(=O)[nH]2)CCC3)c1C,inactive
6,COc1cc(Nc2nc(-c3ccc(OC)c(OC)c3)nc3ccccc23)cc(OC)c1,inactive
7,Cc1cc(NC(=O)CSc2ncc(C(=O)Nc3ccc(Cl)cc3)c(=O)n2C)no1,inactive
8,Cc1ccc(-c2csc(NC(=O)c3cccs3)n2)cc1,10.7 µM (active)
9,O=C(Nc1ccc(S(=O)(=O)Nc2nccs2)cc1)c1cccc(S(=O)(=O)N2CCOCC2)c1,inactive
10,O=C(/C=C/Nc1ccccc1)c1cnc(-c2ccccc2)s1,inactive
11,CC(C)(C)OC(=O)N1CCC(C(=O)NNC(=O)c2ccc(Cl)cc2Cl)CC1,inactive
12,O=c1cc2nc(-c3ccccc3)nc(SCCOc3ccc(Cl)cc3)n2[nH]1,inactive
13,Oc1ccccc1-c1nc2ccc(Cl)cn2c1Nc1ccc2c(c1)OCCO2,inactive
14,CN(CC(=O)Nc1c(Cl)cccc1Cl)C(=O)CC1OC(=O)c2ccccc21 (centres undefined),inactive
15,Cc1cc(NC(=O)COc2ccccc2C#N)no1,12 µM (active)
16,CCCCN(C)S(=O)(=O)c1ccc(C(=O)Nc2sc3c(c2C(N)=O)CC(C)(C)NC3(C)C)cc1,inactive
17,Cc1cnc(NC(=O)CSc2nnc(-c3ccccc3)n2Cc2ccccc2)s1,inactive
18,CCOc1ccc(CNC(=O)c2ccc(CS(=O)c3ccccc3)o2)cc1 (centres undefined),inactive
19,CCOC(=O)c1cccc(NS(=O)(=O)c2cn(C)c(C)n2)c1,inactive
20,CC1CCN(C(=O)Cn2c(=O)n(-c3ccc(Cl)cc3)c(=O)c3c4c(sc32)CCC4)CC1,inactive
21,Cc1cccc(Nc2nc(-c3ccccc3)cs2)n1,3.79 µM (active)
22,Cc1cccc(-n2c(Cc3cc(=O)[nH]c(=O)[nH]3)nnc2SC(C)C)c1,inactive
23,NS(=O)(=O)c1ccc2nc(NC(=O)C3=COCCO3)sc2c1,12 µM (active)

row,SMILES,Potency
1,O=S(=O)(NCCc1csc(-c2ccccc2)n1)c1cccnc1,inactive
2,O=C(c1ccc2c(c1)OCO2)N1CCOCC1,inactive
3,Cc1ccc(CC(=O)Nc2ccc(S(=O)(=O)N3CCOCC3)cc2)cc1C,inactive
4,COc1ccc(OC)c(/C=C/C(=O)c2ccc3c(c2)OCO3)c1,4.78 µM (active)
5,COC(=O)c1sccc1S(=O)(=O)N(CC(=O)Nc1ccc(C)c(F)c1)c1ccc(C)c(C)c1,inactive
6,Cc1ccc(Cn2c(=O)n(-c3ccc(C)cc3)c(=O)c3c2c2cc(C)ccc2n3C)cc1,inactive
7,COc1ccc(S(=O)(=O)NC(C)c2ccccc2)cc1C(=O)N1CCCCC1 (centres undefined),1.69 µM (active)
8,Cc1nn(-c2nc(-c3ccccc3)cc(C(F)(F)F)n2)c(C)c1Cl,inactive
9,CC(C)C(NC(=O)c1ccc(Cl)cc1)C(=O)O (centres undefined),inactive
10,Cc1ccc(OCCCCc2c(C)n[nH]c2C)cc1,inactive
11,CCC(=O)N1CCCc2ccccc21,inactive
12,O=C(NCCCN1CCN(c2cccc(Cl)c2)CC1)c1nnc(Cc2ccc(F)cc2Cl)o1,inactive
13,CN1CCN(/N=C2/C(=O)Nc3ccc([N+](=O)[O-])cc32)CC1,inactive
14,Cn1c(-c2ccc(C(F)(F)F)cc2)cc2onc(-c3ccccc3)c2c1=O,0.536 µM (active)
15,COc1cccc(CN(C)C(=O)CC23CC4CC(CC(C4)C2)C3)c1OC,inactive
16,CC1=C(c2ccc(C)c(C)c2)S(=O)(=O)NC1=NCc1ccccc1Cl,inactive
17,c1ccc(-c2cc(-c3ccccc3)[nH]n2)cc1,7.57 µM (active)
18,COc1ccccc1C(CNC(=O)c1ccc(C)c(S(=O)(=O)N2CCCCC2)c1)N(C)C (centres undefined),inactive
19,COc1ccc(CCNS(=O)(=O)c2cc(-c3cc(C)no3)ccc2C)cc1OC,inactive
20,COC(=O)[C@H](CCSC)NC(=O)Nc1ccc(OC)cc1,inactive
21,CCN(CC)C(=O)CS(=O)CC(=O)Nc1cc(OCCOC)c(Cl)cc1Cl (centres undefined),inactive
22,Cc1cc(C(=O)COC(=O)CNC(=O)c2ccc(F)cc2)c(C)n1Cc1ccco1,6.75 µM (active)
23,CCC(=O)NC(Nc1cc(C)ccn1)(C(F)(F)F)C(F)(F)F,inactive
